We go through 15 compounds from PubChem BioAssay.

A short description of experiment [1]: compound effects on lung adenocarcinoma cell viability – A549, calcein-AM fluorescence, 48 h, basal, profiling panel (AID 1162). Conditions: higher = more signal.
Experiment [2] in a line: compound effects on differentiated 3T3-L1 adipocyte viability – cell-based, 3T3-L1 adipocytes, calcein-AM fluorescence, 48 h, basal, profiling panel (AID 1163). Conditions: 3T3-L1 adipocytes viability, higher = more signal.
Experiment [3] can be described thus: compound effects on hepatocellular carcinoma cell viability – HepG2, calcein-AM fluorescence, 48 h, basal, profiling panel (AID 1164). Conditions: higher = more signal.
A short description of experiment [4]: compound effects on multiple myeloma cell viability – MM1S, calcein-AM fluorescence, 48 h, basal, profiling panel (AID 1165). Conditions: higher = more signal.
A short description of experiment [5]: calcein-AM signal in unstimulated myeloma cells – cell-based, calcein-AM fluorescence, 48 h, PK04 Diversity Set, profiling panel (AID 1166).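 Further: cells grown under basal conditions without added stimulus.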 To be noted: RPMI8226 myeloma viability, higher = more signal.
Experiment [6] in a line: JC-1 mitochondrial signal, unstimulated HepG2 cells – cell-based, JC-1 fluorescence, 24 h, 100 nL compound, profiling panel (AID 1167). To be noted: HepG2 mitochondrial potential, higher = more signal.
Experiment [7] in a line: JC-1 mitochondrial signal, unstimulated adipocytes – cell-based, JC-1 fluorescence, 3T3-L1 adipocytes, 24 h, 100 nL compound, profiling panel (AID 1168). To be noted: JC-1 mitochondrial fluorescence, higher = more signal, called active from +8 up or from −8 down.
The nature of experiment [8]: JC-1 mitochondrial signal, unstimulated myeloma cells – cell-based, JC-1 fluorescence, RPMI8226, 24 h, 100 nL compound, profiling panel (AID 1169). Conditions: JC-1 mitochondrial potential fluorescence, higher = more signal.
The nature of experiment [9]: JC-1 mitochondrial signal, unstimulated MM1S myeloma – cell-based, JC-1 fluorescence, 24 h, 100 nL compound, profiling panel (AID 1170). To be noted: MM1S mitochondrial potential, higher = more signal.
A short description of experiment [10]: resazurin metabolic signal in A549 cells – cell-based, resazurin fluorescence, 24 h, PK04 Diversity Set, profiling panel (AID 1171). Conditions: A549 viability, higher = more signal, called active from +8 up or from −8 down.

SMILES strings stand for the structures. Activity calls are given as the source filed them.
Further: test concentration not given here.

As to `CCC(CC)C(O)C1C=CC2C(=O)N(C)C(=O)C2N1Nc1ccccc1` (stereo not given), the z-score in experiment [1] was 0.095; in [2] it was -1.07; in experiment [3] it was 0.597; in experiment [4], -0.299; in [5], -0.469; in experiment [6], -0.843. Further, the z-score in experiment [7] is -0.83 (inactive); in experiment [8] it was -0.802; in [9] it was 0.0765; in [10], 0.78 (inactive).

Consider `CCCN1C(=O)[C@]2(CCS(=O)(=O)c3ccccc3)N=C(c3ccc(OCCCO)cc3)O[C@@H]2c2ccccc21`, for which the z-score in experiment [1] was 1.27; in experiment [2], 1.86; in experiment [3], -0.801; in experiment [4], 0.0361; in [5], -1.97; in [6], 0.28. Further, the z-score in experiment [7] was -0.494 (inactive); in experiment [8] it was -0.917; in experiment [9], -1.28; in experiment [10], -1.57 (inactive).

Take `C=C(CCCC)C(=O)CC[C@H](OC(C)=O)c1cccc(OCCO)c1`: the z-score in experiment [1] is -0.0802; in [2] it was 1.62; in experiment [3] it was -0.889; in [4], -1.12; in [5], -1.18; in [6], -0.525. The z-score was 0.906 (inactive) in [7], 0.139 in experiment [8], -0.964 in experiment [9] and -0.252 (inactive) in experiment [10].

With `C=CCOC(=O)[C@@H]1[C@H]2C(=O)O[C@H](c3ccccc3)[C@H](c3ccccc3)N2[C@H](c2ccc(OCCOC(=O)[C@@H]3C[C@@H]4C(=O)N[C@@H](Cc5ccccc5)C(=O)N4[C@@H]3c3ccc(O)cc3)cc2)[C@@]12C(=O)Nc1ccc(I)cc12`, the z-score in [1] is -1.09; in experiment [2], 1.39; in [3], 0.1; in [4], 0.67; in [5] it was -0.645; in experiment [6] it was -1.56. The z-score is 0.865 (inactive) in experiment [7], -0.451 in [8], -1.38 in experiment [9] and 0.128 (inactive) in [10].

Regarding `COc1ccc(C(O)C2C=CC3C(=O)N(c4ccccc4)C(=O)C3N2Nc2ccccc2F)cc1OCc1ccccc1` (stereo not given), the z-score in experiment [1] was -0.0678; in [2], -1.77; in experiment [3], -0.561; in experiment [4] it was 0.0664; in experiment [5], -0.43; in [6], -1.51. In addition, the z-score in experiment [7] was -0.838 (inactive); in experiment [8] it was -0.75; in experiment [9], -0.909; in [10], -0.179 (inactive).

As to `COc1ccc(CCNC(=O)[C@@]2(Sc3ccc(C)cc3)CC(=O)N(C3CCCCC3)[C@@H]2c2ccc(CO)cc2I)cc1`, the z-score is 1.06 in [1]; -0.475 in [2]; -0.242 in [3]; -2.14 in [4]; -2.93 in experiment [5]; -0.836 in experiment [6]. Moreover, the z-score in experiment [7] is -0.792 (inactive); in [8], -0.632; in experiment [9], -1.33; in experiment [10], 1.11 (inactive).

With `COC(=O)[C@@]1(Cc2ccccc2)[C@H]2c3cc(C(=O)N4CCCC4)n(Cc4nc5ccccc5[nH]4)c3C[C@H]2CN1C(=O)c1ccccc1`, the z-score was -0.579 in experiment [1]; 0.887 in experiment [2]; -0.537 in experiment [3]; -2.39 in [4]; -2.19 in experiment [5]; 1.73 in [6]. For the same compound, the z-score in [7] is -0.807 (inactive); in experiment [8], -0.863; in experiment [9] it was -0.81; in experiment [10] it was -0.178 (inactive).

With `CO[C@H]1O[C@H](CO)[C@@H](OC(=O)Nc2ccc(Br)cc2)[C@H](OC(=O)c2cc3ccccc3[nH]2)[C@H]1OC(=O)c1cc2ccccc2[nH]1`, the z-score was -2.49 in experiment [1]; 0.266 in [2]; -2.58 in [3]; -3.23 in [4]; -3.2 in experiment [5]; -2.38 in experiment [6]. The z-score is 2.37 (inactive) in [7], -0.589 in experiment [8], -0.634 in [9] and -5.8 (inactive) in [10].

For `CC(C)(C)OC(=O)CC[C@@]12N=C(c3ccc(OCCCO)cc3)O[C@@H]1c1ccccc1N(CCS(=O)(=O)c1ccccc1)C2=O`, the z-score in experiment [1] was 2.14; in experiment [2], 0.828; in experiment [3], 0.116; in experiment [4] it was -1.6; in experiment [5], -0.72; in experiment [6] it was 0.741. The z-score in [7] is 3.28 (inactive); in experiment [8], -0.814; in experiment [9] it was -1.13; in experiment [10] it was -1.91 (inactive).

Turning to `COCCOC(=O)N1C(=O)[C@@]2(c3cc(C#CC4=CCCCC4)ccc31)[C@H](C(=O)N1CCc3cc(OC)c(OC)cc3C1)[C@H]1C(=O)O[C@H](c3ccccc3)[C@H](c3ccccc3)N1[C@@H]2c1ccc(OCCO)cc1`, the z-score is -0.989 in [1]; 0.847 in experiment [2]; -1.2 in experiment [3]; -1.84 in experiment [4]; -0.691 in experiment [5]; -0.207 in experiment [6]. Besides, the z-score in [7] was 1.22 (inactive); in [8], -0.621; in experiment [9], -0.968; in experiment [10] it was 0.531 (inactive).

As to `CCCCN1CC=CC23O[C@@H]4/C=C\CCC(C)OC(=O)C4[C@H]2C(=O)N(CCCCCO)[C@@H]3C1=O` (stereo not given in full), the z-score in experiment [1] was -0.143; in experiment [2] it was 0.0763; in [3], 0.478; in experiment [4] it was 1.52; in experiment [5] it was 0.096; in experiment [6], 0.241. Also, the z-score was 0.9 (inactive) in [7], 0.32 in experiment [8], -0.133 in [9] and 0.455 (inactive) in experiment [10].

Take `CCCCCCC#C[Si](O[C@H](c1ccccc1)c1cn([C@H](CO)Cc2ccccc2)nn1)(C(C)C)C(C)C`: the z-score in experiment [1] was 1.77; in experiment [2] it was -0.121; in [3], -0.407; in experiment [4], -0.178; in [5], -0.542; in experiment [6] it was 0.338. Further, the z-score in experiment [7] is -0.94 (inactive); in experiment [8], -0.229; in experiment [9], -1.75; in experiment [10], 0.419 (inactive).

As for `COC(=O)c1c(CC[C@@H](CO)NC(=O)N[C@@H](C)Cn2cc(C3(O)CCCCC3)nn2)oc(C(C)=O)c1C(=O)OC`, the z-score in [1] was 0.0154; in experiment [2] it was 0.93; in experiment [3], -0.0256; in experiment [4] it was 0.0508; in [5], -1.82; in experiment [6], -0.637. Also, the z-score in experiment [7] is 1.17 (inactive); in experiment [8], -0.44; in experiment [9] it was 0.414; in experiment [10], -1.04 (inactive).

For the compound `COCCCN1C(=O)[C@@]2(Cc3ccccc31)c1ccccc1C(=O)N(Cc1ccccc1C(F)(F)F)[C@H]2c1ccc(CO)cc1`, the z-score is -0.84 in experiment [1]; -1.15 in experiment [2]; -0.539 in [3]; -0.155 in experiment [4]; -0.259 in [5]; -0.451 in experiment [6]. In addition, the z-score in [7] was 0.801 (inactive); in experiment [8] it was 0.799; in experiment [9], 0.148; in experiment [10] it was -0.356 (inactive).

In the case of `O=C1[C@H]2C=C(Br)[C@H](C[C@@H]2OCCCCO)[C@@]12CO2`, the z-score is -0.0982 in [1]; -1.26 in experiment [2]; -0.141 in experiment [3]; -0.723 in experiment [4]; -2.13 in [5]; -1.48 in experiment [6]. The z-score in [7] is 0.026 (inactive); in experiment [8], -0.88; in experiment [9], -0.147; in experiment [10] it was -0.621 (inactive).
